# Tests used:
# Assay in all cases: DAPPL (digital affinity profiling via proximity ligation, sequencing); 10 mM Tris-HCl pH 7.5, 50 mM NaCl, 1 mM DTT, 4% glycerol, room temperature, 30 min; GST-TFs on glutathione beads, 16-mer random dsDNA library, 0.1% formaldehyde crosslink after washing; high values mean tight binding
# Settings in all cases: protein: recombinant; tags: N-terminal GST; dsDNA, one strand shown
# [1] = biological target: ETV1 (Homo sapiens, UniProt P50549 1-477)
# Method in brief: (§1)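 Binding signal is given per hexamer as its read frequency for a factor divided by its frequency in the tag-only sample. GST-fused human transcription factors were expressed in yeast, captured on glutathione beads, barcoded with DNA and pooled with that sample, then incubated with 200 nmole of a 16-mer random double-stranded DNA library in Tris/NaCl/DTT/glycerol buffer for 30 min at room temperature. The pools were then washed, crosslinked, proximity-ligated, amplified by PCR and sequenced on an Illumina NextSeq500.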
# [2] = biological target: T1, ERF (Homo sapiens, UniProt P50548 1-548)
# T1 sequence: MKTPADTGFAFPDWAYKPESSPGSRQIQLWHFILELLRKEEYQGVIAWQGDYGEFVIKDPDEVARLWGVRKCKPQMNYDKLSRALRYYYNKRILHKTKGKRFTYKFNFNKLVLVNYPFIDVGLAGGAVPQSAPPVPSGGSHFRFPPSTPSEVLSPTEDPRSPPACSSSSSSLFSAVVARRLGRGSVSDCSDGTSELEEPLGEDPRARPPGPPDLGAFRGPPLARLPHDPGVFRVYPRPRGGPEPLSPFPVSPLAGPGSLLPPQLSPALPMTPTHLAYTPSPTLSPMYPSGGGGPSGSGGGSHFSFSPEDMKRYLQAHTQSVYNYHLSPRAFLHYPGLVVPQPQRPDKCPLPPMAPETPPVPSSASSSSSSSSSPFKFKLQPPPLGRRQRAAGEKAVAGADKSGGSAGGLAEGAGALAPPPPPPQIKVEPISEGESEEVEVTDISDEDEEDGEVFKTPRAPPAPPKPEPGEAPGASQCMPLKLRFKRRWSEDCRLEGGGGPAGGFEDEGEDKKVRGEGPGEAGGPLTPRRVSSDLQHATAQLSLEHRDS
# Method in brief: as §1
# [3] = biological target: T2, ETV3L (Homo sapiens, UniProt Q6ZN32 1-361)
# T2 sequence: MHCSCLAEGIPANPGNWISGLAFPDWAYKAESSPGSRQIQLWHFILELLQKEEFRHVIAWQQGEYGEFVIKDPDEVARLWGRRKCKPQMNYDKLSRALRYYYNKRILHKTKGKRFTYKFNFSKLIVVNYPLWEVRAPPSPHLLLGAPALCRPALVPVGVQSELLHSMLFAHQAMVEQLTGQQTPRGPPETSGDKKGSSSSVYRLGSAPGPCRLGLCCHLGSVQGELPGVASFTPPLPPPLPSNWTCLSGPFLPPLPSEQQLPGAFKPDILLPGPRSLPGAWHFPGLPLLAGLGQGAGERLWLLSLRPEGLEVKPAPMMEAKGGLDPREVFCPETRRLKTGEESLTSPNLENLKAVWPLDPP
# Method in brief: as §1
# [4] = biological target: T3, ETS2 (Homo sapiens, UniProt P15036 1-469)
# T3 sequence: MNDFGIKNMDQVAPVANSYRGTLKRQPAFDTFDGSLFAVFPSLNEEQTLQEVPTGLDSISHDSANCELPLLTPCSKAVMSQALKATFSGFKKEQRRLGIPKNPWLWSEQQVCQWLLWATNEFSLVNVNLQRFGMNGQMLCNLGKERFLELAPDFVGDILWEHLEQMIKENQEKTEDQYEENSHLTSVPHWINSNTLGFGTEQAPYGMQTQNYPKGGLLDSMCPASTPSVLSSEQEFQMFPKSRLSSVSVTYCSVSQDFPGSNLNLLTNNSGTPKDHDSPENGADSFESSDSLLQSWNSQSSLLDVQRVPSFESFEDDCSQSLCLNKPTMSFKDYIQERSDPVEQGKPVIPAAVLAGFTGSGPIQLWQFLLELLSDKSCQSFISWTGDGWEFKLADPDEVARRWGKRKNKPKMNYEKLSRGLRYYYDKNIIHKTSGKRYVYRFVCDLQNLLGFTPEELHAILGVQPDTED
# Method in brief: as §1
# [5] = biological target: T4, SPDEF (Homo sapiens, UniProt O95238 1-335)
# T4 sequence: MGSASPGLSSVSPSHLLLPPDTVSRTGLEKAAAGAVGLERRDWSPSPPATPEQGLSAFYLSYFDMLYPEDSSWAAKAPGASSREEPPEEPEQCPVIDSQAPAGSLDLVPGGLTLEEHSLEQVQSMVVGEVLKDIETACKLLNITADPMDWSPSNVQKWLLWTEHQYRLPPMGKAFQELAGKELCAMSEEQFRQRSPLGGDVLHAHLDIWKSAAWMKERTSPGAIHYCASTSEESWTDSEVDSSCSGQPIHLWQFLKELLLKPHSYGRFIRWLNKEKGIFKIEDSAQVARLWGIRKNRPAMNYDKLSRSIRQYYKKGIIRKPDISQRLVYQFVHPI
# Method in brief: as §1
# [6] = biological target: T5, ETV7 (Homo sapiens, UniProt Q9Y603 1-341)
# T5 sequence: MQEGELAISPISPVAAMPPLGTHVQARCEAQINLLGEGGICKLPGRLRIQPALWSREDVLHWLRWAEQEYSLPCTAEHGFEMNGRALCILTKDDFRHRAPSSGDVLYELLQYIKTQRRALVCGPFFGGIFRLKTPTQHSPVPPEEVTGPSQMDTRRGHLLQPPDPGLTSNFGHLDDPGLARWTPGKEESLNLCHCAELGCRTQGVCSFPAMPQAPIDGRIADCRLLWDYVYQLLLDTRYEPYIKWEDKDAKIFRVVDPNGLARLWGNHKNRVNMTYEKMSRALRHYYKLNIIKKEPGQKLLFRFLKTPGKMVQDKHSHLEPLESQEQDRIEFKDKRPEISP
# Method in brief: as §1
# [7] = biological target: T6, ELF5 (Homo sapiens, UniProt Q9UKW6-2 1-255)
# T6 sequence: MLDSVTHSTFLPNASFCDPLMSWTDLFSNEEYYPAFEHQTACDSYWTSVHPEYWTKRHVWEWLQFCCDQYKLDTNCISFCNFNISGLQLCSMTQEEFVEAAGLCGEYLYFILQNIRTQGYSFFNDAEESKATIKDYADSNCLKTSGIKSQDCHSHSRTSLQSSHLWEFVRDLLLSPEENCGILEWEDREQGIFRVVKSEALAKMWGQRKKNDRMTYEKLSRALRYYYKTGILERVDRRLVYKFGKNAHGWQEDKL
# Method in brief: as §1
# [8] = biological target: T7, ETV3 (Homo sapiens, UniProt P41162-2 1-143)
# T7 sequence: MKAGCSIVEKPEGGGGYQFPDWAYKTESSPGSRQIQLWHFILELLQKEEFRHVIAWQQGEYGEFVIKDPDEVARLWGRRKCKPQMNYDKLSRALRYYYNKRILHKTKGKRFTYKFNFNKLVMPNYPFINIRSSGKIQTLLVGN
# Method in brief: as §1
# [9] = biological target: ETV6 (Homo sapiens, UniProt P41212 1-452)
# Chain of ETV6 (P41212 whole entry): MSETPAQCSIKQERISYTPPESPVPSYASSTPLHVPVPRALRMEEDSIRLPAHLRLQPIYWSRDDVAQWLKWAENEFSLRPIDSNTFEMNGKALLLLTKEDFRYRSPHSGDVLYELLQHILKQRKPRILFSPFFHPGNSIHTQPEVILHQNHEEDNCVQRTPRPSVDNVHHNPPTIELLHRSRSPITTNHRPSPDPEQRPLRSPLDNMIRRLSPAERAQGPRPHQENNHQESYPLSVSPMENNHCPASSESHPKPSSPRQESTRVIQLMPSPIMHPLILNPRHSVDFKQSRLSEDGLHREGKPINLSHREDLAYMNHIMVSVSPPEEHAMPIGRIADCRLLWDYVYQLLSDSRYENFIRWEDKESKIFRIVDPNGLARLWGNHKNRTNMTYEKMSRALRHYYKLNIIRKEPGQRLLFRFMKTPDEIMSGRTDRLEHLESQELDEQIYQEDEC
# Method in brief: as §1
# Chain of ETV1 (P50549 whole entry, the tested form may be a part): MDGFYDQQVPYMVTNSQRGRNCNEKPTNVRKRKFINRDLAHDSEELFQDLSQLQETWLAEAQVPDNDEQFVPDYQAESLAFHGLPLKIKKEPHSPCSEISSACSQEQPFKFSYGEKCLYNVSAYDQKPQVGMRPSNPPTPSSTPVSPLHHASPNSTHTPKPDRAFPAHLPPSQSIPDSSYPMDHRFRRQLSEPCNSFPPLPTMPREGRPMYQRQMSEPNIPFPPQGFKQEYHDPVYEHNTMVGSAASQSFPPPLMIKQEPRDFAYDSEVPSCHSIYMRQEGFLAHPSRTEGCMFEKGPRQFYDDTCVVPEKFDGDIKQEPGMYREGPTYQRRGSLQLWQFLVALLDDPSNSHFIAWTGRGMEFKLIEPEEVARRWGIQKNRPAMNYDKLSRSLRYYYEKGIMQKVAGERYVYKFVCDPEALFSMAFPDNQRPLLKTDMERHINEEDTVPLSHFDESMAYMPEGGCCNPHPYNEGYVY
sequence,measurement,setting,value
AAGCTA,binding signal,[1],"1.17 fold enrichment (6-mer frequency, TF over GST control)"
same,binding signal,[2],"1.18 fold enrichment (6-mer frequency, TF over GST control)"
same,binding signal,[3],"1.2 fold enrichment (6-mer frequency, TF over GST control)"
same,binding signal,[4],"1.14 fold enrichment (6-mer frequency, TF over GST control)"
same,binding signal,[5],"1.16 fold enrichment (6-mer frequency, TF over GST control)"
same,binding signal,[6],"1.2 fold enrichment (6-mer frequency, TF over GST control)"
same,binding signal,[7],"1.11 fold enrichment (6-mer frequency, TF over GST control)"
same,binding signal,[8],"1.2 fold enrichment (6-mer frequency, TF over GST control)"
same,binding signal,[9],"1.1 fold enrichment (6-mer frequency, TF over GST control)"
